KB-3-1 tox: kills parental KB-3-1 adenocarcinoma cells | KB-3-1 viability, CellTiter-Glo ATP luminescence, 72 h | Potency, µM (doses to about 46.1 µM), usual class: cytotoxic | hit rate 1.4% among 400,000 | AID 1347075; note: potency is the fitted concentration of half-maximal effect; % is set by controls: 0 for no effect and ±100 for the full control effect; nearly all actives have a fitted effect of over 60% in size
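Viability of parental KB-3-1 cells, measured by CellTiter-Glo luminescence, followed a 72 h incubation at 37 °C with pinned compounds in phenol-red-free DMEM containing 10% FBS.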
SW480 rereplic: DNA re-replication induction in SW480 cells. SW480 DNA re-replication, Hoechst DNA content imaging, 48 h. Potency, µM (doses to about 46.1 µM), without a hit: at the highest dose re-replication activation, hits mostly activators. hit rate 1.8% among 340,000; note: potency is the fitted concentration of half-maximal effect; % of control where 0% means no effect; nearly all actives have a fitted effect of over 55% in size
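Image-based DNA-content assay: after two days of treatment, nuclei were labelled with the DNA dye Hoechst and imaged, and hits were compounds raising the count of nuclei showing high fluorescence intensity.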
MCF10A rereplic: inducers of DNA re-replication in MCF 10A breast cells | MCF 10A DNA re-replication, Hoechst nuclear intensity, 48 h | Potency, µM (series often up to 46.1 µM), without a hit: at the highest dose activity, positive = re-replication, hits mostly activators | hit rate 2.9% among 350,000; note: potency is the fitted concentration of half-maximal effect; % of control where 0% means no effect; nearly all actives have a fitted effect of over 50% in size
KB-V1 cytotox: KB-V1 MDR subline cytotoxicity; KB-V1 MDR cells viability, CellTiter-Glo, 72 h; hit rate 3.4% among 400,000; AID 1347076; Potency, µM (titrated, usually from 46.1 µM), most hits filed as cytotoxic; note: potency is the fitted concentration of half-maximal effect; % is set by controls: 0 for no effect and ±100 for the full control effect; nearly all actives have a fitted effect of over 60% in size
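KB-V1 cells (P-gp-expressing MDR subline of KB-3-1) in phenol-red-free DMEM with 10% FBS were exposed to library compounds over a concentration series for 72 h at 37 degrees C. Viability read by CellTiter-Glo luminescence; concentration-effect curves fitted after normalization.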
DRD3 antagonist: D3 dopamine receptor (human) antagonism. max response, negative = inhibition, %. hit rate 2.5% among 360,000. P35462. D3R cells, DiscoveRx beta-arrestin luminescence, antagonist mode; stronger effect = lower value; in the data active = max response below about -50%; inconclusive = no clear call, values can overlap the other calls; note: % is set by controls: 0 for no effect and ±100 for the full control effect
Target sequence (P35462 whole entry, looked up): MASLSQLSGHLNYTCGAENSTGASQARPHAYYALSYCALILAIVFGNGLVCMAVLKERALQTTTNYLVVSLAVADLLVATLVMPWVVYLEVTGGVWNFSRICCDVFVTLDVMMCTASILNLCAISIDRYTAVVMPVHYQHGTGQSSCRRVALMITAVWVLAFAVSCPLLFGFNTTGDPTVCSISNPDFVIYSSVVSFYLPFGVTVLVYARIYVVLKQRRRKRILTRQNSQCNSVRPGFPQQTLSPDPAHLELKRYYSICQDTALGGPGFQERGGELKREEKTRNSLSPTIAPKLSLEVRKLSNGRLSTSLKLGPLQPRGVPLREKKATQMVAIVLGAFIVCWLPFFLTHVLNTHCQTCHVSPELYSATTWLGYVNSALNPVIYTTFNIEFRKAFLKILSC
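Cells plated overnight at 1500 cells/well, then exposed to library compounds with dopamine controls for 90 minutes at 37 degrees C. DiscoveRx reagent added for 30–60 minutes at room temperature; luminescence read, quantitative HTS format.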
DRD3 agonist: activates the human D3 dopamine receptor; P35462; D3R DiscoveRx beta-arrestin cells, luminescence, 90 min; max activation, %; hit rate 0.58% among 410,000; in the data active = max activation above about 30%; note: 0% is about no effect
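Agonist mode: compounds and dopamine controls were applied to plated cells for 90 min at 37 degrees C after an overnight attachment at 1500 cells/well. Luminescent read-out followed 30 - 60 minutes at room temperature with DiscoveRx detection reagent.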
Numbers without * were called inactive; i = inactive; ? = inconclusive; . = no result given; ! = not active in a repeat. Compounds with a hit are over-represented: about 8.9% of the library has one in this group of screens. Unless noted, calls come from the whole dose curve; as a rule, active = well fitted curve in the direction sought with a large enough effect; inconclusive = small, poorly fitted or top-dose-only effect, or another doubt; inactive = no such curve, though single readings can be large; an effect the other way counts as inactive or inconclusive.

SMILES | KB-3-1 tox | SW480 rereplic | MCF10A rereplic | KB-V1 cytotox | DRD3 antagonist | DRD3 agonist
O/N=C(/CI)c1ccc2ccccc2c1 | i | . | . | i | . | .
CCc1ccccc1NC(=O)Nc1cnccn1 | i | -43% | 14% | i | -5 | -5
O=c1cc(O)c2sc(Nc3ccc(Cl)c(F)c3)nc2[nH]1 | 13µM* | ? | 18% | i | -6 | 0
CCC(C)(C#CCN1CCCCC1)OCCC#N (stereo not drawn) | i | 18µM* | -3% | i | 8 | 0
CCOC(=O)C1(CCOC)CCN(Cc2nc(-c3cccs3)oc2C)CC1 | i | ? | -2% | i | ? | -12
COc1ccc(/C=C2\SC(N3CCc4ccccc4C3)=NC2=O)cc1OC | ? | 69% | 3.7µM* | 12µM* | -2 | -10
CNC(=O)CCC(=O)Nc1ccc(C(=O)OC)cc1 | i | 0% | -1% | i | 3 | -9
O=C(/C=C/c1ccco1)Nc1ccccn1 | 5.8µM* | 5.2µM* | 15µM* | ? | -11 | -2
O=C1NCC(O)=C1C=NC12CC3CC(CC(C3)C1)C2 | i | ? | 15µM* | i | -21 | 4
O=C(N/N=C/c1ccccn1)c1ccc(Br)cc1 | i | ? | ? | 18µM* | ? | -14
Cc1csc(NC(=O)c2cccn2C)n1 | i | -3% | ? | i | -10 | -6
Cc1ccc(/C=N\NC(=O)c2ccc(Cn3cc(Br)c([N+](=O)[O-])n3)o2)o1 | ? | -17% | -4% | i | 4 | -1
Cc1ccc(OCC(=O)OCc2cc(=O)n3ccsc3n2)cc1C | i | . | . | i | . | 1
Cc1ccc(NC(=O)N2CCN(c3nnc(C)c4c(C)n(-c5ccc(Cl)cc5)nc34)CC2)c(C)c1 | i | . | . | i | . | -14
COc1cccc(-c2cc3nc(-c4ccccc4)cc(N4CCCC(O)C4)n3n2)c1 (stereo not drawn) | i | 15µM* | 18µM* | i | 42 | 2
O=C(Nc1ncc(Cc2ccc(Cl)cc2Cl)s1)c1ccc([N+](=O)[O-])cc1 | 5.8µM* | -119% | 2% | ? | -19 | -11
C=CCn1c(-c2ccccc2)cc(SC)c(C#N)c1=O | i | -61% | -4% | i | -1 | 6
CC(C)(C)OC(=O)N(Cc1ccccc1)Cc1ccccc1OCc1cccc(NC(=O)C2CC2)c1 | i | ? | 15µM* | ? | 37 | 10
CCN(CC)c1ccc(NC(=O)CCc2nc3cccnc3n2Cc2cccs2)c(C)c1 | i | . | . | i | . | 3
COc1ccc(C)c(NC(=O)C2CC(=O)NC3=C2C(=O)CCC3)c1 (stereo not drawn) | i | -7% | 2% | i | -9 | -5
CCn1c(CCNC(=O)c2ccc(OC)cc2)nnc1SCc1ccc(Cl)c(Cl)c1 | ? | -134% | 23% | 4.6µM* | -14 | -6
CC1CCCN(c2nc(-c3cccnc3)nc3scc(-c4ccccc4)c23)C1 (stereo not drawn) | i | 1% | 23µM* | ? | 17 | 34*
CCOC(=O)c1cc2c(=O)n3ccccc3nc2n(CCOC)c1=NC(=O)c1c(-c2c(F)cccc2Cl)noc1C | ? | ? | 18µM* | ? | 9 | 5
O=C(O)/C=C/C(=O)N1CCN(c2ccccc2F)CC1 | i | -4% | 1% | i | -70* | -8
COc1ccc(N2CCN(C3CC(=O)N(Cc4ccccc4)C3=O)CC2)cc1 (stereo not drawn) | i | 9% | 26% | i | 4 | 12
SMILES | KB-3-1 tox | SW480 rereplic | MCF10A rereplic | KB-V1 cytotox | DRD3 antagonist | DRD3 agonist
Cc1ccc(C(=O)NCC(=O)NCCSc2ccc(Br)cc2)cc1 | i | -1% | 1% | ? | -57* | -13
Cc1ccc(C)c2nc3sc(C(=O)N4CCCc5ccccc54)c(N)c3cc12 | i | 0% | ? | ? | -54* | -19
Cc1cccc(N2CCN(C(=O)C3CCC(CNS(=O)(=O)c4cccs4)CC3)CC2)c1C (stereo not drawn) | 21µM* | ? | ? | ? | 2 | 13
Cn1c(=O)c2c(SCC(=O)Nc3ccccc3C(F)(F)F)nc(C3CCCC3)nc2n(C)c1=O | i | . | . | i | . | 8
Cc1cccc(NC(=O)CSc2nc(C3CCCC3)nc3c2c(=O)n(C)c(=O)n3C)c1C | i | . | . | i | . | 6
COc1ccc(Nc2nc(N)c3cc(OC)c(OC)cc3n2)cc1 | . | . | . | . | . | -10
NC(=O)c1c(NC(=O)C2CCCO2)sc2c1CCCC2 (stereo not drawn) | i | -5% | 1% | 15µM*! | 16 | 4
COc1ccc(S(=O)(=O)N(CC(=O)Nc2cc(Cl)ccc2C)Cc2ccccc2)cc1OC | ? | . | . | i | . | -13
O=C(Cn1c(=O)n(Cc2ccc(F)cc2)c(=O)c2sc3ccccc3c21)NCc1ccccc1Cl | i | . | . | i | . | -18
NC(=O)C1CCN(c2ncnc(-c3ccc4c(c3)OCCCO4)n2)CC1 | i | . | . | i | . | .
COc1ccc(C(=O)Nc2ccc(N3CCCC3)cc2)cc1Br | i | -9% | -3% | i | -19 | 3
